Measurements as given in PubChem BioAssay AID504585 (National Center for Advancing Translational Sciences (NCATS), 2011).
Results filed as inconclusive are left out. The source made the active and inactive calls.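 How the source made its calls: active means NMR saturation transfer binding signal to menin that a known MLL-derived binding peptide displaces; inconclusive means NMR binding signal present but the peptide does not displace it; inactive means no NMR binding signal.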

Biological target: Menin (Homo sapiens) (UniProt O00255)
Sequence (O00255 whole entry, looked up): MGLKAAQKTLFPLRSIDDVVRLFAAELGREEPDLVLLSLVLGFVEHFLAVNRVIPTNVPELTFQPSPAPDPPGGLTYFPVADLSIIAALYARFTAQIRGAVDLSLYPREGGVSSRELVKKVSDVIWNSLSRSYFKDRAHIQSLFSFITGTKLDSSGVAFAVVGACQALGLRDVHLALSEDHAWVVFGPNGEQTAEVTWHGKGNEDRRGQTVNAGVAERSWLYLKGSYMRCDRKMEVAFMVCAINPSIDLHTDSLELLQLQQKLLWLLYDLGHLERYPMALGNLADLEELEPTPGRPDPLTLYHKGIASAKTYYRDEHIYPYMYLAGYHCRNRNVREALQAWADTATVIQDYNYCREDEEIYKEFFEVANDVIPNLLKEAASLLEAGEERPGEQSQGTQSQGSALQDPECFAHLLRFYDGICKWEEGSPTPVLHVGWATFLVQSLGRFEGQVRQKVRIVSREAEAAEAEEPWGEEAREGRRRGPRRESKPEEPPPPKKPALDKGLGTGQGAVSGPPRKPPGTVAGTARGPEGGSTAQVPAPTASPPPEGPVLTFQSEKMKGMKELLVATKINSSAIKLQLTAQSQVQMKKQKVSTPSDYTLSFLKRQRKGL
Assay: Confirmation of Inhibitors Targeting the Menin-MLL Interaction in MLL Related Leukemias: Binding Confirmation with NMR Saturation Transfer Difference
Conditions: recombinant menin
Text: qHTS Assay for Inhibitors Targeting the Menin-MLL Interaction in MLL Related Leukemias NIH Chemical Genomics Center [NCGC] NIH Molecular Libraries Probe Centers Network [MLPCN] MLPCN Grant: MH084875-01A1 Assay Submitter (PI): Jolanta Grembecka, Tomasz Cierpicki, University of Virginia Translocations of the MLL (Mixed Lineage Leukemia) gene are frequently found in human leukemias affecting both children and adults. Fusion of MLL to one of more than 60 genes results in generation of oncogenic proteins upregulating Hox genes, which are vital to blood cell development. Patients harboring fusion of the MLL gene suffer from aggressive leukemias and respond poorly to available therapies. All of the oncogenic fusion proteins have a preserved N-terminal fragment of MLL that has been identified to interact with menin. It has been recently discovered that association with menin is critical to the leukemogenic activity of the MLL fusion oncoproteins. Selective targeting of the menin-MLL interaction could provide an attractive therapeutic approach to develop novel drugs for MLL-related leukemias. Small molecules blocking the menin-MLL interaction should reverse the oncogenic potential of MLL fusion proteins. We have developed and optimized a fluorescence polarization-based assay for the identification of Menin-MLL inhibitors. The assay was run employing two different MLL-derived peptides. The present assay uses a 12 amino acid peptide labeled with fluorescein at its N-terminus. This peptide consists of the menin high affinity binding motif from MLL and is potently bound by menin. Another peptide with a mutated sequence, labeled with Texas Red, was used in parallel as a less stringent screen for inhibitors. The present assay uses an orthogonal technique to identify those compounds specifically interacting with the target protein.
NMR samples for the saturation transfer difference (STD) experiments contained 2.5uM menin solution in 50 mM phosphate buffer, 50 mM NaCl, 1mM DTT, pH= 7.5, with 5% of D2O, final volume 150 uL. The compounds were added as stock solutions in DMSO to final 100 uM concentration and 5% DMSO. All NMR experiments were recorded using 600 MHz Bruker Avance III spectrometer at 25C. Samples for the competition STD experiments contained additional MBM1 peptide at final concentration of 25 uM and the measurements were carried out is the same way as described above for STD experiments.

outcome, inactive:
CCN(CC)Cc1cc2[nH]c3c4ccc(Cl)cc4ncc3c2cc1OC inactive; false
CCOc1ccc2c(c1)C(NC(C)=O)C(=O)N2CCN1CCOCC1 (stereo unspecified) inactive; false
O=C(CS)Nc1ccc2ccccc2c1 inactive; false
CC(=O)NC1C(=O)N(CCN2CCOCC2)c2ccc(C)cc21 (stereo unspecified) inactive; false
C[C@H](NC(=O)c1cc2c(cn1)[nH]c1ccccc12)C(=O)O inactive; false
CCc1ccc2c(c1)C(NC(C)=O)C(=O)N2CCN1CCOCC1 (stereo unspecified) inactive; false
CN(C)c1ccc(C2CC(=O)C=C(Nc3ccccc3N)C2)cc1 (stereo unspecified) inactive; false
CC(=O)NC1C(=O)N(CCN2CCOCC2)c2ccc(Cl)cc21 (stereo unspecified) inactive; false

outcome, active:
CCOc1cc(CNCCc2ccc(S(N)(=O)=O)cc2)ccc1OCc1ccccc1 active; true
O=C(C[N+]12CC[N+](CC(=O)c3ccc(F)cc3)(CC1)CC2)c1ccc(F)cc1 active; true
Cc1sc2ncnc(NC3CCN(Cc4ccccc4)CC3)c2c1C active; true
N#Cc1ccc(OCC(O)CN2CCN(C(c3ccccc3)c3ccccc3)CC2)cc1 (stereo unspecified) active; true
CCOC(=O)c1cnc2ccc(OCC)cc2c1N1CCN(C)CC1 active; true
CCCC(c1nnnn1Cc1cccs1)N1CCN(C2CCCC2)CC1 (stereo unspecified) active; true
CCC(c1nnnn1Cc1ccc(F)cc1)N1CCN(C2CCCCC2)CC1 (stereo unspecified) active; true
COc1ccccc1C(=O)Nc1ccnn1C1CCN(CC2CC=CCC2)CC1 (stereo unspecified) active; true
